# Assay outcomes deposited in PubChem by National Center for Advancing Translational Sciences (NCATS).
# Hits are enriched below; roughly 2.3% of the tested compounds scored in any of these assays.
# Mm-Cpn inhibitor: M. maripaludis TRiC chaperonin inhibition | purified Mm-Cpn ATPase, ADP Transcreener TR-FRET | AID 504842 | 0.031% of 330,000 active | Potency, µM (highest dose often 76.9 µM), inactives show at the top dose activity, negative = inhibition, actives largely listed as inhibitors; note: potency is the fitted concentration of half-maximal effect; % is set by controls: 0 for no effect and ±100 for the full control effect; nearly all actives have a fitted effect of over 80% in size
#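 Quantitative HTS used 25 nM Mm-CPN and 10 uM ATP in magnesium/KCl Tris buffer, pH 7.4, with 1 mM DTT. Hydrolysis ran 30 min at 37°C; ADP was read by HTRF.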
# FUS suppressor: suppressors of FUS proteinopathy in yeast | Potency, µM (doses to about 76.6 µM), actives largely listed as activators | 0.24% of 390,000 active | AID 1347120 | S. cerevisiae FUS-expressing, growth rescue, OD600, 24 h;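 note: potency is the fitted concentration of half-maximal effect; plate controls were DMSO vehicle for no effect and reference control for full effect; nearly all actives have a fitted effect of over 55% in size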
#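 Cultures pregrown in 2.5% raffinose medium are shifted to minimal medium containing 2% galactose to express toxic FUS. Compounds are tested at several concentrations. After 24hr at 30C, growth is quantified at 600 nm absorbance.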
# CCT modulator: cytosolic chaperonin activity modulation; 0.3% of 360,000 active; AID 651819; activity change, % (test concentration not listed), hits read low; purified chaperonin ATPase assay, HTRF ADP detection, 30 min; in the data active = activity change below about -30%; note: % is set by controls: 0 for no effect and ±100 for the full control effect
#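 TRiC (40 or 20 nM final, by batch activity) in 30 mM Tris pH 7.4, 100 mM KCl, 5 mM MgCl2, 1 mM DTT was treated with compound at 76 uM single dose, then 10 uM ATP, 30 min at 37 °C. ADP was read by HTRF Transcreener.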
# aSyn yeast inh: rescues yeast growth from alpha-synuclein toxicity | Potency, µM (titrated, usually from 46.1 µM), for inactives: at the top dose growth rescue (activation), usual class: activators | Yeast expressing alpha-synuclein, growth rescue, BacTiter-Glo, 24 h | 0.14% of 370,000 active | AID 652106; note: potency is the fitted concentration of half-maximal effect; % of control where 0% means no effect; nearly all actives have a fitted effect of over 65% in size
#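 Screening used galactose-induced yeast with toxic alpha-synuclein levels, exposed to compound for 24 hr at 30 deg C. Cell growth, read with BacTiter-Glo luminescence, gave the measured signal.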
# Abeta yeast res: A-beta toxicity reversal in yeast; yeast expressing A-beta42, growth rescue, OD600, 48 h; response scale: 0% DMSO, 100% iron-clioquinol control; Potency, µM (top dose mostly 46.1 µM), most hits filed as activators; 0.063% of 410,000 active; note: potency is the fitted concentration of half-maximal effect; nearly all actives have a fitted effect of over 55% in size
#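 Yeast A-beta toxicity model in growth medium with pinned compounds, 48 h at 30 C; growth read as absorbance at 600 nm. Normalized to FeCl3/clioquinol equimolar mix (positive) and DMSO (negative).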
# TDP-43 yeast inh: TDP-43 toxicity inhibition in yeast. Potency, µM (doses to about 46.1 µM), inactives show at the highest dose growth rescue (activation), hits mostly activators. 1.8% of 410,000 active. TDP-43 expressing yeast growth rescue, BacTiter-Glo, 24 h; note: potency is the fitted concentration of half-maximal effect; % of control where 0% means no effect; nearly all actives have a fitted effect of over 50% in size
#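 Galactose-induced TDP-43 yeast, OD600=0.02, compound pinned; 24 hr, 30 deg C; BacTiter-Glo luminescence for growth. Inhibitors of TDP-43 toxicity read as activators.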
# * marks the source's active call; other numbers are inactive results; i = inactive; ? = inconclusive; nt = no result given. Unless noted, calls come from the whole dose curve; as a rule, active = well fitted curve in the direction sought with a large enough effect; inconclusive = small, poorly fitted or top-dose-only effect, or another doubt; inactive = no such curve, though single readings can be large; an effect the other way counts as inactive or inconclusive.
SMILES,Mm-Cpn inhibitor,FUS suppressor,CCT modulator,aSyn yeast inh,Abeta yeast res,TDP-43 yeast inh
Cc1ccc(Nc2nc(N3CCOCC3)nc(N3CCOCC3)n2)cc1C,3%,i,0,8%,?,13µM*
O=C(CSCc1cc(=O)c2ccccc2[nH]1)Nc1cccc(C(F)(F)F)c1,nt,i,nt,nt,i,19%
COc1ccc(C)cc1Nc1c2c(nc3ccccc13)CCC2,0%,i,-34*,-3%,i,-19%
CCOC(=O)[C@]12CCCCC/C=C\1N(CCc1ccc(Cl)cc1)C(=O)[C@H]2CC(=O)NCc1cccc2ccccc12,nt,i,nt,nt,nt,nt
O=C1c2sc3nc4n(c(=O)c3c2CCC1Br)CCCCC4 (configuration not stated),-3%,?,-3,9%,i,13µM*
CC(C)(O)c1[nH]c2ccc(C(F)(F)F)cc2c1C(C)(C)O,1%,i,0,4%,?,14µM*
CCc1ccc(OCCn2c(CCNC(=O)C3CCCCC3)nc3ccccc32)cc1,nt,nt,nt,-8%,nt,nt
O=C(NC(=S)Nc1ccc(N2CCCCC2)c(Cl)c1)c1cccs1,nt,nt,-6,-18%,i,35µM*
Cc1ccccc1Sc1ncccc1[N+](=O)[O-],nt,i,-4,3%,i,13µM*
Cc1ccc2nc(CO)[nH]c2c1,nt,nt,nt,-9%,nt,nt
O=C(C1COc2ccccc2O1)N1CCN(c2nc3ccc(F)cc3s2)CC1 (configuration not stated),nt,?,nt,nt,?,20µM*
Cc1c2cnn(CC(=O)N3CCCCC3)c(=O)c2c(C)n1Cc1ccc(F)cc1,nt,i,nt,nt,i,14%
O=C(C1CCN(S(=O)(=O)c2cccc3cccnc23)CC1)N1CCN(c2ccc(Cl)cc2)CC1,-13%,28µM*,-1,0%,i,18%
CC1(C)N=C(SCC(=O)Nc2ccccc2)C(c2ccc(Cl)cc2)=N1,2%,i,-2,0%,i,18µM*
CC(C)CCN(C)C1CCN(C(=O)NCc2ccccc2)CC1,nt,i,nt,nt,nt,nt
COc1ccccc1Cn1c(CNS(=O)(=O)c2ccc(Cl)s2)nc2cccnc21,nt,i,nt,nt,i,0%
O=C(c1ccc(-c2ccc([N+](=O)[O-])cc2)o1)N1CCCC(C(F)(F)F)C1 (configuration not stated),?,?,0,-9%,i,35µM*
Cc1c(C(=O)N2CCN(c3ccccc3F)CC2)sc2nc(-c3ccccc3)cn12,0%,i,2,8%,i,14µM*
Cc1ccccc1NC(=O)c1ccccc1OCC(=O)Nc1ccc(Br)cc1,nt,nt,nt,-7%,nt,nt
Cc1ccc(NC(=O)C2CC3CCC2C3)cc1 (configuration not stated),nt,i,nt,nt,nt,nt
O=C(Nc1cccc(NC(=O)c2cccc(F)c2)n1)c1cccc(F)c1,0%,i,-1,-2%,i,10µM*
COc1cc(/C=C/c2nc(C#N)c(NCCc3ccccc3)o2)cc(OC)c1OC,nt,i,nt,nt,i,0%
Cc1ccc(C)n1-c1sc2c(c1C(=O)O)CCCC2,1%,i,1,13%,i,4%
O=S1(=O)c2ccc(N3CCSCC3)cc2Oc2ccccc2CN1Cc1cn(Cc2cccc(C(F)(F)F)c2)nn1,nt,i,nt,nt,nt,nt
Cc1cccc(C(=O)N2CCc3cc(CNC(=O)CSc4ccccc4)ccc32)c1,nt,i,nt,nt,i,0%
SMILES,Mm-Cpn inhibitor,FUS suppressor,CCT modulator,aSyn yeast inh,Abeta yeast res,TDP-43 yeast inh
c1ccc(-c2nnc(CSc3ccc4c(c3)OCCO4)o2)cc1,-1%,i,0,7%,i,13µM*
COC(=O)[C@H]1C[C@@]2(C)c3ccccc3N(C(=O)OC(C)(C)C)[C@H]2N1C(=O)OC(C)(C)C,nt,i,nt,nt,nt,nt
O=c1c2ccccc2nc(-c2ccccc2)n1Cc1ccc(Cl)cc1,0%,i,1,1%,i,0%
Clc1ccc(C2Nc3cccc4cccc(c34)N2)c(Cl)c1,nt,i,-1,16%,?,nt
Cc1cc(C(=O)OCC(=O)Nc2ccccc2C)c(C)o1,0%,nt,1,-7%,i,?
COCCN(CC(=O)NC1CCCCC1)C(=O)/C=C/C(=O)c1ccc(OC)cc1O,0%,i,0,11%,i,14µM*
CCCCc1nn2c(C)c(-c3ccc(OCC)cc3)nc2s1,nt,i,nt,nt,i,22µM*
CCOc1ccccc1NC(=O)Cc1noc2ccc(C)cc12,nt,i,nt,nt,i,?
CC(C)N1CCCCC(NC(=O)c2ccc(Br)cc2)C1=O (configuration not stated),nt,i,nt,nt,nt,nt
COc1ccc(-c2csc(Nc3cccc(C)n3)n2)cc1,-2%,i,1,-27%,i,18µM*
COC(=O)[C@]1(C#N)CC(=O)N(C(C)C)[C@@H]1c1ccccc1,nt,i,nt,nt,nt,nt
O=C1NCCN1CCN1CCC(c2cn(-c3ccc(F)cc3)c3ccc(Cl)cc23)CC1,nt,i,nt,nt,nt,nt
CCOC(=O)CSc1nc(C(C)C)nc2ccccc12,-5%,i,-43*,1%,i,0%
COc1ccc(C(=O)O/N=C(\N)c2ccccc2)c(OC)c1,3%,i,-1,-39%,i,14µM*
Cc1ccc(C)c2sc(N3CCN(C(=O)c4ccco4)CC3)nc12,nt,i,nt,nt,i,11µM*
O=C1C=C(c2ccc(O)cc2)C[C@@H](c2ccc(Cl)cc2)C1,0%,i,2,1%,i,?
COc1cc(-c2ccno2)ccc1S(=O)(=O)N1CCN(c2ccccc2)CC1,nt,i,nt,nt,i,11µM*
O=C(O)Cc1cc2c(s1)CCCCC2,1%,i,-1,9%,i,13µM*
Cc1nc([N+](=O)[O-])c(Br)n1CC(=O)c1ccc(Cl)cc1,0%,i,-1,1%,i,13µM*
Cc1cc(C)cc(OCC(=O)NNC(=O)c2cc(C)[nH]n2)c1,1%,i,1,1%,i,-23%
CSc1ccccc1NC(=O)CCn1c(=O)sc2ccccc21,3%,i,-1,4%,i,16µM*
